# The whole screen tested about 220,000 compounds, of which about 570 (0.26%) were called active. The sample holds actives, similar compounds and a random draw of the others, so the mix is not that of the screen. Unmarked numbers belong to inactive results. No stated cut-off is given here; in the data, active means inhibition above about 29%; inactive means the rest.
# Molecular target: Sphingosine 1-phosphate receptor 4 (Homo sapiens) (UniProt O95977)
# Assay: S1P4 receptor antagonists, primary screen, cell-based (AID 1510);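 further: 0% = wells stimulated with agonist and 100% = vehicle wells without agonist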
# Conditions: S1P4-expressing cells, antagonist mode, reporter read-out; at 4.98 µM; stronger effect = higher value
# Sphingosine 1-phosphate receptor 4 (Homo sapiens), sequence (O95977 whole entry, looked up): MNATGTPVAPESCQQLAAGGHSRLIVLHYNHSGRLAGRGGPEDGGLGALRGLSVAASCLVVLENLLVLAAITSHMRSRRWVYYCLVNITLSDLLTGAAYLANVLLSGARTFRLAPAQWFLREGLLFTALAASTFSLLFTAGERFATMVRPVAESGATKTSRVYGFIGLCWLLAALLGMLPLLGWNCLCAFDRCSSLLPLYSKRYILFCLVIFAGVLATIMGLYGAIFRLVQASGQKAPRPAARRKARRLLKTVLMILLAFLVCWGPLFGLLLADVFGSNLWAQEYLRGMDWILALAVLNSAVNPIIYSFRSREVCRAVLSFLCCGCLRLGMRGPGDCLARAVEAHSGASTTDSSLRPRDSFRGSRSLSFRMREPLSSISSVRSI
row,Structure (SMILES),inhibition
1,CN(C)c1ccc(/C=C/C(=O)c2ccc(C(C)(C)C)cc2)cc1[N+](=O)[O-],-10.1%
2,COCCCNC(=S)NNC(=O)C(O)(c1ccccc1)c1ccccc1,-8.87%
3,COc1ccc(NC(=O)COC(=O)c2ccncc2)c(OC)c1,-5.29%
4,Cc1ccc(C2CCN(C(=S)Nc3cccc(Cl)c3)C2)cc1 (stereo not given),3.99%
5,CCOc1ncccc1C(=O)N(C)CC(=O)Nc1ccc(F)cc1,-7.65%
6,CCCc1nc2c(C)cc(-c3nc4ccccc4n3C)cc2n1Cc1ccc(-c2ccccc2C(=O)O)cc1,-1.52%
7,O=C(Nc1ccc(F)cc1)N1CCN(c2ccc(F)cc2)CC1,-44%
8,COC(=O)c1ccccc1NC(=O)C1CCN(S(=O)(=O)c2cc(OC)ccc2OC)CC1,-24.9%
9,CC(C)C(C)(C#N)NC(=O)CSc1nncn1-c1ccccc1 (stereo not given),-9.99%
10,CC(=O)Nc1nonc1-c1nc2ccccc2n1Cc1ccccn1,-6.67%
11,O=C1N(c2ccccc2)C(=Nc2ccccc2)SC12CC2,1.83%
12,O=C(Cc1ccc(-c2ccccc2)cc1)NC(c1ccccc1)c1ccccc1,-5.23%
13,Cc1cc(C(C)(C)C)oc1C(=O)N(CC(=O)NC1CCCC1)Cc1ccc(Cl)cc1,-6.52%
14,O=C(C1CCN(S(=O)(=O)c2ccc(Br)s2)CC1)N1CCN(C2CCCCC2)CC1,-2.03%
15,O=C(NC(Nc1nc2ccc([N+](=O)[O-])cc2s1)(C(F)(F)F)C(F)(F)F)c1ccccc1,41.2% (active)
16,CC(C)c1ccc(NC(=O)CCN2C(=O)c3ccc([N+](=O)[O-])cc3C2=O)cc1,-5.92%
17,CC(C)(C)NC(=O)C(=O)NCc1ccncc1,-14.6%
18,O=c1c2cc3c(=O)n(CC4CCCO4)c(=O)c3cc2c(=O)n1CC1CCCO1 (stereo not given),1.15%
19,O=C(Nc1nnc(C2COc3ccccc3O2)o1)c1ccc(F)cc1 (stereo not given),-4.96%
20,CCc1ccc2ncc(C(=O)c3ccccc3)c(N3CCOCC3)c2c1,-14.8%
21,O=C(Nc1ccccc1Cc1ccccc1)c1ccc2c(c1)SC1=NS(=O)(=O)CCN12,-10.9%
22,FC(F)Oc1ccccc1NC(=S)Nc1cccc(Cl)c1Cl,5.26%
23,C=CCOCCN(C)C1=NS(=O)(=O)c2ccccc21,-5.99%
24,Brc1ccc(-c2nn[nH]n2)cc1,11.9%

row,Structure (SMILES),inhibition
1,O=C(CN1CCCCC1)Nc1ccccc1Cl,-3.07%
2,CN(C(=O)CSc1nnc(Nc2ccccc2)s1)C1CCS(=O)(=O)C1 (stereo not given),-10.1%
3,Fc1ccc(Nc2nnns2)cc1,-8.7%
4,Cc1cccc(N2CCN(C(=O)c3ccccc3NC(=O)C3CCCCC3C(=O)O)CC2)c1 (stereo not given),-7.71%
5,Nc1nonc1-c1nc2ccccc2n1Cc1ccc(F)cc1,38.9% (active)
6,CCc1nnc(NS(=O)(=O)c2ccc(NC(=S)NC(=O)/C=C/c3cccs3)cc2)s1,9.53%
7,Cc1ccc(Oc2cc(NC(=O)CCCn3nc(C)c([N+](=O)[O-])c3C)cc([N+](=O)[O-])c2)cc1,-12.2%
8,Cc1cccc(NC(=S)NC(=O)c2ccc(Br)o2)c1,-1.45%
9,Cc1csc(CN(C)C(=O)CC2C(=O)NCCN2CC(C)(C)C)n1 (stereo not given),2.01%
10,CCOc1ccc(C(C)=O)cc1COC(=O)c1cnc(Cl)c(Cl)c1,-30.6%
11,O=C1c2cccc3c([N+](=O)[O-])ccc(c23)C(=O)N1CC1CCCO1 (stereo not given),77.4% (active)
12,CC(=O)c1cc(C#N)c(N2CC(C)OC(C)C2)nc1C (stereo not given),-33.6%
13,C/C(=N/O)c1ccc(N2C(=O)C3C4C=CC(C3C2=O)C2C3C(=O)N(c5ccc(/C(C)=N/O)cc5)C(=O)C3C42)cc1 (stereo not given),-4.36%
14,CN(C)CCNC(CC(=O)Nc1ccc(Cl)c(Cl)c1)C(=O)O (stereo not given),0.14%
15,COC(=O)c1ccc(S(=O)(=O)NCc2ccccc2)n1C,-20.7%
16,O=C(/C=C/c1ccc(Cl)cc1Cl)c1cccnc1,47.2% (active)
17,Cc1cc(C)nc(S/C=C/C(=O)c2ccccc2)n1,54.5% (active)
18,CC(C)N(C(=O)c1ccc(-c2ccccc2F)cc1)C(C)C,26.9%
19,COc1ccc(NC(=O)c2cn(-c3ccccc3)nc2SC)cc1,-1.4%
20,Cc1ccc(SC(CC(=O)c2ccc(C(C)(C)C)cc2)C(=O)O)cc1 (stereo not given),26%
21,CN1C(=O)C(CC(=O)Nc2ccccc2)S/C1=N/c1nccs1 (stereo not given),-20.3%
22,O=C(O)/C=C/c1ccc2c(c1)OCCO2,-7.83%
23,Cc1cc(SCC(=O)c2ccccc2)nc(SCC(=O)c2ccccc2)n1,-17.1%
24,S=C(NCC1CCCO1)N1CCN(c2ccc(Cl)c(Cl)c2)CC1 (stereo not given),4.85%

row,Structure (SMILES),inhibition
1,O=C1Nc2cc(Cl)c(Cl)cc2N(O)N1c1ccccc1Cl,-11.4%
2,O=C(Nc1nnc(SCc2ccccc2Cl)s1)c1cccc([N+](=O)[O-])c1,-13.5%
3,Cn1c(CCC(=O)OCC(=O)NCc2ccccc2Cl)nc(=O)c2ccccc21,-5.53%
4,CC(C)c1ccc(Nc2ncccc2C#N)cc1,-16.8%
5,Cn1nnnc1NCc1ccc(Cl)c(Cl)c1,4.37%
6,CC[C@H]1CN2CCc3cc(OC)c(OC)cc3[C@@H]2C[C@@H]1C[C@H]1NCCc2cc(OC)c(OC)cc21,82.3% (active)
7,CS(=O)(=O)c1ccc(Cl)c(NC(=O)Nc2ccccc2)c1,17.2%
8,Cc1cccc(NC(=O)c2ccc([N+](=O)[O-])o2)c1,47.9% (active)
9,C[C@H](NC(=O)OC(C)(C)C)c1nnc(SCC(N)=O)o1,-7.8%
10,Cc1ccc(S(=O)(=O)Nc2nc3ccccc3s2)cc1[N+](=O)[O-],-9.6%
11,O=C1c2cccc3cc(Br)cc(c23)C(=O)N1Nc1ccccc1,-15.2%
12,CC(C)NC(=O)NCCCCCCS(C)=O (stereo not given),-8.38%
13,CCOc1ccc(C(CCc2ccccc2)NC(=O)c2ccc(OC)c(OC)c2)cc1OCC (stereo not given),0.03%
14,O=C(NCCCc1ccccc1)C1CCC(CNc2c(N3CCCCC3)c(=O)c2=O)CC1 (stereo not given),0.07%
15,CC(C)NC(=S)N1CCN(S(C)(=O)=O)CC1,-10.4%
16,CNc1ccc(SC#N)cc1,30.8% (active)
17,COCCCN(C(=S)Nc1c(C)cc(C)cc1C)C(C)c1ccncc1 (stereo not given),-9.1%
18,CCOC(=O)Cc1csc(NC(=O)CSc2ccc(Br)cc2)n1,-7.78%
19,COc1ccc(NC(=O)/C(Cl)=C(/Cl)S(=O)Cc2ccc(C)cc2)cn1 (stereo not given),59.5% (active)
20,CC(=O)N1CCN(S(=O)(=O)c2c(F)cc(F)c(Cl)c2F)CC1,6.68%
21,O=C(Nc1nc2ccc([N+](=O)[O-])cc2s1)c1ccncc1,-29%
22,CCOc1ccc(C(=O)Nc2cccc(-c3ccc4nncn4n3)c2)cc1,0.94%
23,O=C(O)CCC(=O)Nc1nc2ccc([N+](=O)[O-])cc2s1,-2.95%
24,CC(=O)Nc1ccc(S(=O)(=O)NC2(C(F)(F)F)C(=O)Nc3c2c(=O)[nH]c(=O)n3Cc2ccccc2)cc1 (stereo not given),-16.6%

row,Structure (SMILES),inhibition
1,CCc1ccc(S(=O)(=O)NCC(O)COc2ccc(OC)cc2)cc1 (stereo not given),2%
2,CCn1cc(-c2cc(C(=O)O)on2)c(C)n1,-15.2%
3,CNS(=O)(=O)c1ccc(NC(=O)C2CC(=O)N(c3ccc(Cl)cc3)C2)cc1 (stereo not given),12.8%
4,CCNC(=O)COC(=O)CCNC(=O)c1cccc(C)c1,-16.4%
5,O=C(CSc1cccc[n+]1[O-])NCCCc1ccccc1,14.6%
6,COC(=O)C1=C(Nc2ccc(C)cc2)C=C(C)C(C(=O)OC)C1c1ccc(F)cc1 (stereo not given),-18%
7,CSc1cccc(NC(=O)C2CCCN2S(=O)(=O)c2ccc3c(c2)CCC(=O)N3)c1 (stereo not given),-15%
8,CS(=O)(=O)N(CC(=O)N1CCN(c2ccc(F)cc2)CC1)C1CCCCC1,-13.7%
9,NC(=O)COC(=O)c1cc(S(=O)(=O)N2CCN(c3ccccc3)CC2)ccc1Cl,-4.86%
10,Cc1ccc2c(c1)C1CN(C)CCC1N2C(=S)Nc1ccc(Cl)cc1Cl (stereo not given),-21%
11,CN(C)CCNC(=O)Cc1ccc([N+](=O)[O-])cc1,-16%
12,O=C(Nc1ccccc1Cl)/C(Cl)=C(\Cl)S(=O)c1ccccc1 (stereo not given),98.4% (active)
13,Cc1onc(NC(=O)c2ccc([N+](=O)[O-])o2)c1Br,28.1%
14,Cn1c(=O)c2c(nc(N/N=C/c3cccs3)n2Cc2ccc(Br)cc2)n(C)c1=O,-19.2%
15,COC(=O)CC1=NN(c2nc(C)cc(C)n2)C(=O)C1,-14.2%
16,COc1cc(C(=O)N2C(=O)c3cccc(N)c3C2=O)cc(OC)c1OC,6.71%
17,Cc1coc2c(O)cc3c(c12)OC1(N2CCCCC2)C(=O)NCCCC31 (stereo not given),9.33%
18,COc1cc(NC(=O)CN(C)S(=O)(=O)c2ccc3nc(C)sc3c2)cc(OC)c1,-2.8%
19,C[C@@H](NC(=O)OC(C)(C)C)c1nnc(S(=O)(=O)Cc2ccccc2)o1,64% (active)
20,O=C(CSc1nnnn1-c1ccc(O)cc1)c1ccc(F)cc1,6.46%
21,CCOc1ccc2nc(C(=O)N3CCCC(C)C3)sc2c1 (stereo not given),14.6%
22,CCOC(=O)C(C(=O)OCC)C(C#N)c1ccccc1 (stereo not given),-19.7%
23,Cc1cc(/C=N/NC(N)=O)c(C)n1C1CCCCC1,16.8%

# From PubChem BioAssay AID1510 (The Scripps Research Institute Molecular Screening Center, 2009)
